Reference: PubChem BioAssay AID1362 (SRMLSC, 2008)
The campaign covered roughly 190,000 compounds. About 4,000 (2.1%) were called active. This is one part of a sample in which actives are shown more often than they occur. Cut-off read from the data, not from the text of the source: active = inhibition above about 58%; inactive = the rest, inconclusive results apart; tested in S. cerevisiae.

Assay: growth inhibition of WT strain, primary screen, mitochondrial fusion inhibitor project, WT and mutant strains, chemical genetic (AID 1362)
Conditions: mitochondrial fusion phenotypic screen, at 10 µM
[1] = WT strain, growth inhibition, stronger effect = higher value

Structure (SMILES) | inhibition [1] | inhibition (mutant strain inhibition) [%]
Cc1ccc(C)c(NC(=S)NNC(=O)c2csc(C)c2)c1 | -2.09% (inactive) | -14.4
COc1nc(NC2CCCCC2)nc(N2CCCCCC2)n1 | 66.3% (active) | 28.3
COc1ccc(NC(=O)CCNS(=O)(=O)c2ccc3c(c2)c(=O)n(C)c(=O)n3C)cc1OC | -9.99% (inactive) | 2.95
CC1(C)C=C2[C@H]3CC[C@@H]4[C@@]5(C)CCC(=O)C(C)(C)[C@@H]5CC[C@@]4(C)[C@]3(C)CC[C@@]2(C(=O)O)CC1 | 59.1% (active) | -18.6
Cc1ccc2cc(C#N)c(NCCNC(=S)NCCCN3CCOCC3)nc2c1 | 10.9% (inactive) | 3.33
O=C(NCCN1CCOCC1)Nc1cccc(Cl)c1 | -7.63% (inactive) | -3.81
COC(=O)N/N=C/c1cn(CCCOc2ccc(C)cc2)c2ccccc12 | 2.1% (inactive) | -14.3
COc1ccc2c(c1)CCc1c(C(=O)N3CCc4ccccc4C3)noc1-2 | 73.9% (active) | 68
CN(C)CCCN(C(=O)COc1ccccc1)c1nc2c(Cl)cccc2s1 | -5.71% (inactive) | 13.3
c1ccc(CN2CCC(N=C3NN=C(c4ccc5c(c4)OCCO5)CS3)CC2)cc1 | 10.8% (inactive) | 33
CC1CN(/C=C/C(=O)C(F)(F)F)CC(C)O1 (stereo unspecified) | -25.3% (inactive) | 4.39
O=C(O)CC/C(=N\NC(=O)c1ccc(F)cc1)c1ccc(Br)cc1 | -0.54% (inactive) | 7.09
OCCC#Cc1ccc(CN2CCN(Cc3ccsc3)C(CCO)C2)cc1 (stereo unspecified) | 2.66% (inactive) | -0.56
c1ccc2c(c1)OCC(CNc1ncnc3nc[nH]c13)O2 (stereo unspecified) | 5.51% (inactive) | -5.69
COc1ccc(/C=N/NC(=O)CNC(=O)c2ccc(S(=O)(=O)N3CCCC3)cc2)c(OC)c1 | 7.02% (inactive) | 8.18
Cc1nc(-c2ccc(Cl)cc2)sc1C(=O)CBr | 29.8% (inactive) | 16
Cc1ccc(COc2ccc(C(=O)NN)cc2)cc1 | 18.5% (inactive) | 22.2
Cc1ccc(-n2[nH]c(C)c(/C=N/N3C(=O)c4cccc5cccc(c45)C3=O)c2=O)cc1 | 13.3% (inactive) | 13
CC(=O)Nc1ccccc1OC(C)C(=O)N1CCC(C)CC1 (stereo unspecified) | -7.46% (inactive) | 7.56
COc1ccc(OC)c(C(=O)c2coc3ccc(OC)cc23)c1 | 80.9% (active) | 15.4
COc1ccc(-c2nn(-c3ccccc3)cc2/C=N/Nc2ccccn2)cc1OC | 60.2% (active) | 31.9
COC(=O)C1=C(C(=O)c2ccc(C)cc2)C(c2ccccc2)n2nnnc2N1 (stereo unspecified) | 11.5% (inactive) | 4.37
COc1ccc(C(=O)NNC(=O)c2cc(C)[nH]n2)cc1 | -20% (inactive) | -23.8
CCc1cc(CNC(=O)CC2C(=O)NCCN2CC2CCCCC2)on1 (stereo unspecified) | 8.17% (inactive) | -2.22
O=C(NCc1ccccc1Cl)C1CCCO1 (stereo unspecified) | -11.3% (inactive) | 7.12
CC(C)(C)OC(=O)N/N=C/c1cn(-c2ccccc2)nc1-c1cccnc1 | -8.33% (inactive) | -1.71
O=C(N/N=C/c1cc2c(cc1Br)OCO2)C1COc2ccccc2O1 (stereo unspecified) | 29.9% (inactive) | 30

Structure (SMILES) | inhibition [1] | inhibition (mutant strain inhibition) [%]
Cc1c(C(=O)N2CCOCC2)[nH]c2ccc(OCc3ccccc3)cc12 | 14.8% (inactive) | 11.7
CCOC(=O)N1CCN(C(=O)Cn2cnc3ccccc3c2=O)CC1 | -8.2% (inactive) | -9.03
CSCc1cc(N2CCOCC2)nc(SCc2ccc(Cl)cc2Cl)n1 | 79.1% (active) | 52.8
Cc1ccc(NC(=S)N(Cc2ccco2)C(C)c2cccs2)cc1 (stereo unspecified) | 75.8% (active) | 51.5
O=S(=O)(O)c1nc2ccccc2n1Cc1ccc(Cl)cc1Cl | 18.7% (inactive) | 26
COc1ccc(Cn2nnc3c(=O)[nH]c(C4CCN(C(=O)c5ccccc5Cl)CC4)nc32)cc1 | 94.1% (active) | 34.6
COc1ccc(NC(=O)COC(=O)CNC(=O)C2CCCCC2)cc1 | -11.9% (inactive) | 12.1
CCCCCCCCn1c2c(c(=N)c3c1CCC3)CCCC2 | 80.6% (active) | 77.5
O=C(Nc1ccc(Cl)cc1)c1ccsn1 | 12.9% (inactive) | 28
N=C(N)SCc1cccc2ccccc12 | 41% (inactive) | 10.9
CCCCCNC(=O)c1cccnc1SCC(=O)Nc1ccccc1OC | -6.44% (inactive) | -24
CC(C)(CNC(=O)c1cc(=O)[nH]c2ccccc12)N1CCOCC1 | -13.2% (inactive) | -2.01
CC(=O)NC(Cc1ccc(F)c(F)c1)C(=O)NC1CCN(c2nnnn2-c2ccccc2)CC1 (stereo unspecified) | -2.05% (inactive) | 7.21
COc1cccc(NC(=S)NCc2ccccn2)c1 | -0.62% (inactive) | 6.49
Cc1ccc(S(=O)(=O)N(C)C)cc1NC(=O)COC(=O)C1COc2ccccc2O1 (stereo unspecified) | -0.23% (inactive) | -14.6
Fc1ccc(Cn2nnnc2C(c2cccs2)N2CCCCCC2)cc1 (stereo unspecified) | 62.9% (active) | 11.4
CC1(c2cccc([N+](=O)[O-])c2)CC(C)(C)N(C(=O)c2ccccc2)c2ccccc21 (stereo unspecified) | 75.8% (active) | 33.1
Cc1cc(-c2nnc(CCC(=O)NC(c3ccccc3)c3ccccc3)o2)no1 | 7.01% (inactive) | 6.86
CC(=O)c1ccc(NC(=O)C(C)NCc2ccc(Cl)cc2)cc1 (stereo unspecified) | 26.3% (inactive) | -21.6
CC(C)Oc1ccc(CCc2nnc(SCC(=O)O)n2-c2ccccc2)cc1 | -10.3% (inactive) | 10.7
Cc1coc(C)c1C(=O)CC1(O)C(=O)N(C)c2ccc(Cl)cc21 (stereo unspecified) | 5.13% (inactive) | 0.33
C/C(=N\NC(=O)c1cccc(N2CCCC2=O)c1)c1ccc(N)cc1 | -2.44% (inactive) | -3.4
Cc1nc(N2CCOCC2)c2c(C)c(C(=O)Nc3ccc(C(F)(F)F)cc3)sc2n1 | 47.4% (inactive) | -8.5
C=CCC(CC=C)(C(N)=O)c1ccccc1 | -18.5% (inactive) | 6.11
O=C(Nc1ccc(Cl)cn1)c1ccc2c(c1)OCCO2 | 27.3% (inactive) | 29
CC(=O)Nc1nc2ccccc2n1Cc1ccc(C)cc1 | 15.3% (inactive) | 15.5
